Most compounds without a hit are left out; they make up all but 14% or so of the library.
HADH2 inh – blocks human hydroxyacyl-CoA dehydrogenase type II; Q99714; recombinant HADH2, NADH fluorescence, beta-hydroxybutyryl-CoA; Potency, µM (doses to about 57.1 µM), for inactives: at the highest dose activity change, negative = inhibition, hits mostly inhibitors; hit rate 3.4% among 73,000; note: potency is the fitted concentration of half-maximal effect; % is set by controls: 0 for no effect and ±100 for the full control effect; nearly all actives have a fitted effect of over 60% in size
Target sequence (Q99714 whole entry, looked up, one chain of several): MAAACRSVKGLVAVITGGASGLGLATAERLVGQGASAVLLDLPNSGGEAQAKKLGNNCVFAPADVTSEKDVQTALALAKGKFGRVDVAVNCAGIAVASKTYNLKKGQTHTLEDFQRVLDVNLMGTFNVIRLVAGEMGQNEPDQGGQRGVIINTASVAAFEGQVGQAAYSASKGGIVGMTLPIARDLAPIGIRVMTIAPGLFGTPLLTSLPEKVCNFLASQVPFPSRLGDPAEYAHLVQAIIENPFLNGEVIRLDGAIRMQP
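20 nM HADH2 + cpd, 15 min RT; add 1 mM NAD+/90 uM beta-hydroxybutyryl-CoA; kinetic fluorescence 360/450 nm, 4 min. Tris-HCl pH 9.0, 0.01% Tween-20.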
A350 fluor – compound fluoresces in the Alexa 350 spectral region. Compound autofluorescence, 340/450 nm, Alexa 350 dye-equivalents; stronger effect = higher value. max dye-equivalent concentration, M. hit rate 11% among 59,000. AID 590; in the data active = max dye-equivalent concentration above about 10 nM; inconclusive = mostly about 1.1 nM to 9.6 nM
HSD17B inh – blocks hydroxysteroid 17-beta dehydrogenase activity. Q99714. recombinant HSD17B10, NADH fluorescence kinetic. Potency, µM (top dose mostly 57.1 µM), for the others: top-dose activity change, negative = inhibition, actives largely listed as inhibitors. hit rate 7.6% among 75,000;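 note: the protocol describes HADH2 (HSD17B10) and not the HSD17B4 of the title; potency is the fitted concentration of half-maximal effect; % is set by controls: 0 for no effect and ±100 for the full control effect; nearly all actives have a fitted effect of over 70% in size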
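Enzyme plus compound, 15 min room temperature; substrate mix added (NAD+ 1 mM, beta-hydroxybutyryl-CoA 90 uM final); plates read kinetically for NADH fluorescence. HADH2 was His-tagged, E. coli-derived, 20 nM.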
4-MU autofl – 4-MU region autofluorescence; compound autofluorescence, 340/450 nm, 4-MU equivalents; stronger effect = higher value; max dye-equivalent concentration, M; hit rate 11% among 59,000; in the data active = max dye-equivalent concentration above about 10 nM; inconclusive = mostly about 1.1 nM to 9.6 nM
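Intrinsic fluorescence at 340/450 nm (ex/em) was read after 15 min at room temperature in pH 8.0, 100 mM Tris. Each compound concentration expressed as 4-MU-equivalent concentration from a six-point 4-MU standard series on each plate.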
CRE-bla Fsk – modulators of forskolin-stimulated CRE signaling in CHO cells; CHO CRE-bla reporter (cAMP response element driving beta-lactamase), forskolin EC10, beta-lactamase ratio; Potency, µM (top dose mostly 38.2 µM), for the others: at the top dose activity change, negative = inhibition, most hits filed as activators; hit rate 2.5% among 71,000; AID 662; active = well fitted activation curve with a large enough effect in the signal ratio, with a control signal flat, not every such curve was filed as active; inconclusive = small, poorly fitted or top-dose-only effect, or effect the other way, or a change in a side signal; the % refers to the signal ratio; note: potency is the fitted concentration of half-maximal effect; % of control where 0% means no effect
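CRE-bla CHO cells stimulated with EC10 NKH 477 (water-soluble forskolin) and compound titrations, 3 h at 37C; beta-lactamase read with CCF4 after 2 h at room temperature. Activity from 460/530 nm emission ratio, AC50 values for positive or negative modulation.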
AID923 – qHTS Assay for Allosteric/Competitive Inhibitors of Caspase-1: Spectroscopic Profiling in AFC Spectral Region | hit rate 1.1% among 75,000 | Potency, µM (titrated, usually from 57.5 µM), without a hit: top-dose fluorescence increase, hits mostly activators | compound fluorescence, AFC spectral region (405/520 nm); note: potency is the fitted concentration of half-maximal effect; 0% is about no effect
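Baseline compound fluorescence (AFC region, 405 nm ex/520 nm em) taken from the intercept of kinetic reads with 50 nM caspase-1 and 5 uM Ac-WEHD-AFC; normalized to an on-plate AFC standard curve; compounds titrated up to 57 uM.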
The depositor's hits bear a star; i = inactive; ? = inconclusive; · = no result given; ! = a repeat was not active; [ ] = remark or other dose. Unless noted, calls come from the whole dose curve; as a rule, active = well fitted curve in the direction sought with a large enough effect; inconclusive = small, poorly fitted or top-dose-only effect, or another doubt; inactive = no such curve, though single readings can be large; an effect the other way counts as inactive or inconclusive.

SMILES	HADH2 inh	A350 fluor	HSD17B inh	4-MU autofl	CRE-bla Fsk	AID923
Cc1c(C(=O)O)c(O)cc2c1C(=O)c1c(O)c([C@@H]3O[C@H](CO)[C@@H](O)[C@H](O)[C@@H]3O)c(O)c(O)c1C2=O	5%	i	·	i	?	·
O=C1CCC[C@@H](C(C(=O)OCc2ccccc2)C(=O)OCc2ccccc2)C1	-12%[11.4 µM]	·	-2%[11.4 µM]	·	·	2%[11.5 µM]
COc1ncc2nc(-c3cccc(C#N)c3)c(=O)n(CCC#N)c2n1	34%	?	32µM*	?	?	9%
CCCCCCCCCCCC(CC1OC(=O)C1CCCCCC)OC(=O)C(CC(C)C)NC=O (centres undefined)	·	·	?	·	·	-2%
CC(=O)c1ccc(N2CCN(C(=O)c3cc(-c4ccc5c(c4)OCO5)nc4ccccc34)CC2)cc1	?	4.1e-08M*	?	4.9e-08M*	?	6%
CCc1nc(NC2CCCCC2)c(C#N)c2c1COC(C)(C)C2	·	5.5e-08M*	·	5.1e-08M*	·	·
COc1ccc(-c2nn(C)c3sc(C(=O)N4CCOCC4)cc23)cc1OC	4%	i	-13%	i	10µM*	-2%
Cc1cc(C)c2c(C)nn(C3CCCCC3)c2n1	?	?	?	i	?	-1%
O=C(CSc1nnc(-c2ccccc2)o1)c1ccc2c(c1)OCCO2	-2%	?	-3%	?	3%	1%
COC(=O)c1ccc(CSc2ccc3nnc(-c4ccccn4)n3n2)o1	-12%	·	6%	·	?	-1%
O=C(O)CCc1nn2cc(-c3ccccc3)nc2[nH]c1=O	·	2.5e-07M*	·	2.1e-07M*	·	·
CCCn1c(C)nc2c(N(CCN(CC)CC)CCN(CC)CC)nc(C)nc21	10%	·	-2%	·	-6%	1%
CC(=O)OC[C@@H]1O[C@@H](O/N=C2/C[C@@H](O)[C@@H](O)[C@@H]3[C@@H]4C(=O)N(Cc5ccccc5)C(=O)[C@H]4CC[C@@H]23)[C@H](OC(C)=O)[C@H](OC(C)=O)[C@@H]1OC(C)=O	-7%[11.4 µM]	·	-2%[11.4 µM]	·	·	-2%[11.5 µM]
Cc1cc2nnc(SC3CCOC3=O)n2c2ccccc12 (centres undefined)	17%	1.3e-08M*	136%	?	?	1%
COCCNC(=O)c1ccccc1-c1ccccc1C(=O)O	5%	i	-5%	i	-5%	1%
O=C1c2ccccc2C(=O)N1CCCSc1nc2ccccc2o1	-8%[11.4 µM]	·	25µM*	·	?	1%
CCc1cc(C(=O)Cc2nc3ccccc3[nH]2)c(O)cc1O	-28%	2.7e-07M*	32µM*	2.2e-07M*	2%	-1%
CC(C)C1=C2OC(N)=C(C#N)C(C#N)=C2C(C)CC1 (centres undefined)	·	4.5e-07M*	·	4e-07M*	·	·
CCOC(=O)c1c(CN2CCN(C)CC2)oc2ccc(OC)cc12	5%	i	-24%	i	6%	1%
O=C(Cc1ccccc1)Nc1ccc2oc(-c3ccncc3)nc2c1	74%	1e-08M*	25µM*	1.1e-08M*	12%	3%
CNc1ccnc(-c2c(C)noc2C)n1	32%	i	8%	i	?	-3%
Nc1c(C(=O)NC2CCCCC2)c2nc3ccccc3nc2n1/N=C/c1ccco1	8%	2.6e-08M*	?	1.9e-08M*	?	3%
COc1c(O)c(O)cc2c1oc1c3cc(C)ccc3oc(=O)c21	·	·	10µM*	·	·	3%
Cc1cc(C)c2c(N)c(S(=O)(=O)Cc3ccccc3)sc2n1	-2%	1.5e-08M*	?	1.7e-08M*	6%	2%
CC(C(=O)Nc1ccc2c(c1)OCO2)N(c1ccc(Cl)cc1)S(C)(=O)=O (centres undefined)	0%	2.7e-08M*	3%	2.9e-08M*	-22%	0%
SMILES	HADH2 inh	A350 fluor	HSD17B inh	4-MU autofl	CRE-bla Fsk	AID923
COc1ccc(S(=O)(=O)N2CCN(c3c(C)cccc3C)CC2)cc1OC	13%	·	1%	·	16%	2%
Cc1nn(-c2ccccc2)c(Cl)c1C(=O)Nc1c(C)n(C)n(-c2ccccc2)c1=O	2%	1.7e-08M*	-3%	1.6e-08M*	-15%	-1%
CCOC(=O)c1[nH]c2ccc(OC)cc2c1NC(=O)C(C)N1CCC2(CC1)OCCO2 (centres undefined)	?	2e-07M*	25µM*	1.5e-07M*	29%	0%
FC(F)(F)C(Cl)Br (centres undefined)	40µM*	·	5%	·	-1%	4%
CC[C@H](C(=O)c1cccs1)C(O)(C(F)(F)F)C(F)(F)F	-5%[11.4 µM]	i	1%[11.4 µM]	i	-1%[7.6 µM]	3%[11.5 µM]
Cn1ccnc1SCC(=O)Nc1ccc(Oc2ccccc2)cc1	5%	?	-5%	i	-8%	-1%
CC(C)NC(=O)N1CCCC2(CCN(C(=O)c3ccco3)CC2)C1	6%	i	-4%	i	1%	1%
Cc1nc2ccccc2c(=O)n1/N=C/c1cn(-c2ccccc2)nc1-c1cccs1	3%	i	10%	i	2.5µM*	0%
COc1ccccc1-c1cc(N(C)Cc2ccco2)ncn1	-12%	?	32µM*	?	?	1%
Cc1ccc2cc(CN(Cc3ccco3)C(=O)c3ccccc3)c(=O)[nH]c2c1C	4%	?	?	i	-7%	-1%
CC(C)Sc1nc(-c2cccs2)nc2c1c(=O)n(C)c(=O)n2C	4%	·	?	·	3.2µM*	-3%
O=C(Nc1cccc(F)c1)N1CCCC2(CCN(C(=O)c3ccncc3)CC2)C1	10%	i	-4%	i	?	-1%
O=C(/C=C/Nc1ccc(F)c(Cl)c1)c1ccco1	-14%	?	20µM*	?	0%	5%
N=C(N)SCCCN	5%[11.4 µM]	i	4%[11.4 µM]	i	-7%[7.6 µM]	6%[11.5 µM]
Oc1cccc(Nc2nc(NCC3CCCO3)c3ccccc3n2)c1 (centres undefined)	2%	i	16µM*	i	3%	2%
Cc1cc(C)n(Cc2cc(C)c(Cn3nc(C)cc3C)cc2C)n1	·	i	·	i	·	·
Cc1cc(C)c2c(c1)-c1cc(C)nn1C(c1ccc3c(c1)OCO3)N2 (centres undefined)	?	6.4e-08M*	25µM*	6.7e-08M*	?	4%
COC(=O)Cn1c(=O)sc2ccccc21	6%	i	9%	i	-4%	-2%
Cc1ccc(C(=O)O)cc1	-8%	·	-11%	·	-9%	2%
O=C1CCCC(O)=C1C1C2=C(CCCC2=O)Oc2ccccc21 (centres undefined)	-13%	·	3%	·	?	7%
COc1ccc2cc(CN(Cc3cccnc3)S(=O)(=O)c3ccccc3)c(=O)[nH]c2c1	23%	?	25µM*	?	3%	-3%
CS(=O)(=O)Nc1cccc(-c2nccc(-n3ccnc3)n2)c1	16µM*	i	?	i	?	-2%
COc1ccc(-c2cc(C(=O)Nc3ccc(C)cc3)no2)cc1	-2%	i	13µM*	i	?	2%
CN(C)S(=O)(=O)c1ccc(Nc2ccc(O)c3c2C(=O)c2c([N+](=O)[O-])ccc(O)c2C3=O)cc1	1%[11.4 µM]	i	-5%[11.4 µM]	i	14%[7.6 µM]	-2%[11.5 µM]
Cc1cn([C@H]2C[C@H](O)[C@@H](CO)O2)c(=O)[nH]c1=O	·	·	2%	·	·	2%

Screening data deposited in PubChem by National Center for Advancing Translational Sciences (NCATS).
